Most compounds without a hit are left out; they make up all but 19% or so of the library.
Pf growth 96h: Primary qHTS for delayed death inhibitors of the malarial parasite plastid, 96 hour incubation; P. falciparum luciferase reporter growth, 96 h; Potency, µM (series often up to 28.7 µM), inactives show top-dose activity change, negative = inhibition, most hits filed as inhibitors; hit rate 6.9% among 320,000; note: potency is the fitted concentration of half-maximal effect; % is set by controls: 0 for no effect and ±100 for the full control effect
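Cell-based qHTS: luciferase-tagged P. falciparum in erythrocytes (2% hematocrit, 0.05% parasitemia final) incubated with compounds for 96 hours, 37 C, 5% CO2; luciferase detection reagent then added and luminescence measured.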
Pf growth 48h: Primary qHTS for delayed death inhibitors of the malarial parasite plastid, 48 hour incubation; P. falciparum luciferase growth in erythrocytes, 48 h; Potency, µM (titrated, usually from 28.7 µM), inactives show top-dose activity change, negative = inhibition, actives largely listed as inhibitors; hit rate 5.9% among 310,000; AID 504832, 2011; note: potency is the fitted concentration of half-maximal effect; % is set by controls: 0 for no effect and ±100 for the full control effect
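First compound was added to culture medium, then infected red cells at 0.1% parasitemia and 2% hematocrit (final). After incubation at 37 C under 5% CO2, luciferase detection reagent was dispensed and light output recorded.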
Shiga toxin inh: A qHTS for Small Molecule Inhibitors of Shiga Toxin. Vero cells, Shiga toxin protein synthesis inhibition reporter. inhibition, % at 38.7 µM. hit rate 9.2% among 290,000; in the data active = inhibition mostly above about 28%, no sharp cut-off; inactive = mostly below about 43%; note: 0% is about no effect
SARS PLpro yeast: qHTS of Yeast-based Assay for SARS-CoV PLP; hit rate 0.19% among 330,000; Potency, µM (series often up to 32.9 µM), without a hit: at the highest dose activity, positive = growth rescue, most hits filed as activators; S. cerevisiae expressing SARS-CoV PLpro, growth rescue; calls by dose curve; note: potency is the fitted concentration of half-maximal effect; 0% is about no effect; nearly all actives have a fitted effect of over 55% in size
AMA1 RON2 block: qHTS for Inhibitors of AMA1-RON; Towards Development of Antimalarial Drug Lead: Primary Screen; Potency, µM (titrated, usually from 58.2 µM), for the others: at the highest dose activity change, negative = inhibition, actives largely listed as inhibitors; AlphaScreen AMA1-biotinylated RON2 peptide binding; AID 720542, 2013; hit rate 0.2% among 360,000; Plasmodium falciparum AMA1 (3D7) - RON2 peptide interaction;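 note: potency is the fitted concentration of half-maximal effect; 0% = vehicle wells and -100% = peptide control; nearly all actives have a fitted effect of over 45% in size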
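AMA1 (3D7) with his tag at 25 nM final met compounds first, then biotinylated RON2 peptide at 25 nM; detection used donor plus acceptor beads, 10 µg/mL apiece, read by AlphaScreen after 30 min at room temperature.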
CHX counter: Cycloheximide Counterscreen for Small Molecule Inhibitors of Shiga Toxin. cell reporter, cycloheximide protein synthesis inhibition counterscreen. max response, %. hit rate 12% among 300,000; in the data active = max response mostly above about 13%, no sharp cut-off; inactive = mostly below about 14%; note: read at 38.3 µM for the half of the compounds with a filed dose; 0% is about no effect
Active calls of the source: *; u = inconclusive; x = no result shown; [ ] = remark or other dose. Unless noted, calls come from the whole dose curve; as a rule, active = well fitted curve in the direction sought with a large enough effect; inconclusive = small, poorly fitted or top-dose-only effect, or another doubt; inactive = no such curve, though single readings can be large; an effect the other way counts as inactive or inconclusive.

SMILES | Pf growth 96h | Pf growth 48h | Shiga toxin inh | SARS PLpro yeast | AMA1 RON2 block | CHX counter
COc1cc2c(cc1OC)CN(C(=O)c1nn(Cc3ccccc3)c(=O)c3ccccc13)CC2 | u | 10µM* | x | -27% | -3% | x
CC1(C)C(=O)Nc2ccccc2N1C(=O)COC(=O)c1ccc(Cl)c(S(=O)(=O)NCc2ccccc2)c1 | x | u | -24 | 3% | -7% | -4
CN(C)CCNc1oc(/C=C/c2ccccc2)nc1C#N | 12% | 55% | 22 | 23% | -4%[2.32 µM] | 23*
COc1ccccc1NC(=O)Nc1nnc(C(C)C)s1 | 126% | 100% | 75* | 12% | -9% | 51*
COc1ccccc1-n1c(=O)[nH]c2c(C(N)=O)nc(CC(C)C)nc21 | u | x | -16 | 14% | 11% | -3
COc1ccc(C(=O)OCC(=O)Nc2c(C)n(C)n(-c3ccccc3)c2=O)cc1OC | -24% | 3% | x | 7% | -7% | x
CC(NC(=O)CCCc1ccccc1)c1ccncc1 (configuration not stated) | 77% | -49% | x | -5% | 6% | -1
c1csc(-c2nnc(Cc3cccc4ccccc34)o2)c1 | -23% | u | 29 | 15% | 3% | 17*
Cc1ccc(S(=O)(=O)/N=S(/C)c2ccccc2)cc1 (configuration not stated) | 43% | 0% | -3 | 4% | 11% | -1
CCc1nc(Nc2ccccc2)c2oc3ccccc3c2n1 | 0% | -15% | 4 | -10% | 0% | 17
NC(=O)CC(NC(=O)c1ccc(Br)cc1)c1ccc(N2CCC(Br)CC2)c([N+](=O)[O-])c1 (configuration not stated) | -15% | 0% | -6 | 0% | 11% | 6
O=C(NCc1ccc(F)cc1)C1CCCN(C(=O)NCc2ccccc2)C1 (configuration not stated) | u | 5% | 4 | 1% | 8% | -3
COc1cc2c(cc1OC)CN(CC(=O)NC(=O)NCc1ccccc1)CC2 | u | 9.3µM* | -11 | 5% | 4% | 2
Cc1ccc(/C=C/C2=NN(Cc3ccc(Cl)c(Cl)c3)C(=O)CC2)cc1 | x | -5% | 31 | 4% | 8% | 10
Cc1ccc2nc(/C(C#N)=C\c3ccc(N4CCCCC4)c([N+](=O)[O-])c3)[nH]c2c1 | u | u | 25 | x | -9% | 20
Cc1ccc2nc(N(CCN(C)C)C(=O)C3CCN(S(=O)(=O)c4cccs4)CC3)sc2c1 | x | x | x | x | 44% | x
CCn1nnnc1NC(=O)c1cc(Cl)c(OC)c(Cl)c1 | u | 10% | 14 | -2% | 32% | -1
c1ccc(Sc2ncnc3ccccc23)cc1 | u | u | 36 | -2% | -9% | 12*
CCc1cccc(NC(=O)c2snc3c(=O)[nH]cnc23)c1 | -16% | 4% | 25 | -4% | 12% | 19
CN(Cc1ccccc1)C(=O)[C@@H]1CCCN1C(=O)[C@@H]1CCCN1C(=O)c1ccccc1 | x | x | x | x | 4% | x
O=C(COC(=O)Cc1ccsc1)Nc1ccccc1Cl | 34% | -5% | x | -2% | 8% | x
CN(C)/C=C1\N=C(c2ccc3c(c2)OCO3)OC1=O | u | 117% | 64* | -21% | -12% | 27*
O=C(COC(=O)Cc1c(F)cccc1Cl)NCc1ccc2c(c1)OCO2 | x | x | x | 9% | 20% | x
CC12CCC(c3c(C(=O)N4CCOCC4)nn(-c4ccccc4)c31)C2(C)C (configuration not stated) | 1.3µM* | u | 18 | 2% | 5% | 19
COc1cc(/C=N/Nc2nc3ccccc3[nH]c2=O)ccc1O | u | u | 17* | -4% | -3% | 19
SMILES | Pf growth 96h | Pf growth 48h | Shiga toxin inh | SARS PLpro yeast | AMA1 RON2 block | CHX counter
CCN(CCCNC(=O)Cn1cc2c(n1)CCCC2)c1cccc(C)c1 | 13µM* | -13% | 1 | 0% | -11% | -1
Cc1ccc2[nH]c(=O)c(CN(Cc3ccc4c(c3)OCO4)Cc3nnnn3Cc3ccco3)cc2c1 | x | u | -14 | -3% | -25% | -3
COc1cc2nc(SCc3c(C)noc3C)n(CCC3=CCCCC3)c(=O)c2cc1OC | 1.7µM* | u | -11 | -1% | 4% | -3
CCn1c(SCc2nnc(-c3ccccc3)o2)nc2c1c(=O)n(C)c(=O)n2C | 6.6µM* | 9% | 26 | 7% | x | -1
COc1ccc(C(=O)c2ccc(C)cc2)c(O)c1 | 45% | 54% | x | x | x | x
CS(=O)(=O)N(CC(=O)NC1CC2CCC1C2)c1ccc(Oc2ccccc2)cc1 (configuration not stated) | u | u | 38 | -2% | -24% | 15*
CC(C)C[C@H](NC(=O)CNC(=O)[C@H](CCC(N)=O)NC(=O)[C@H](CC(C)C)NC(=O)[C@H](CC(C)C)NC(=O)[C@H](CCCNC(=N)N)NC(=O)[C@H](CCC(N)=O)NC(=O)[C@H](CC(C)C)NC(=O)[C@H](CCCNC(=N)N)NC(=O)[C@H](C)NC(=O)CNC(=O)[C@H](CCC(=O)O)NC(=O)[C@H](CCCNC(=N)N)NC(=O)[C@H](CC(C)C)NC(=O)[C@H](CCCNC(=N)N)NC(=O)[C@H](CO)NC(=O)[C@H](CC(C)C)NC(=O)[C@H](CCC(=O)O)NC(=O)[C@H](CO)NC(=O)[C@@H](NC(=O)[C@H](Cc1ccccc1)NC(=O)[C@@H](NC(=O)CNC(=O)[C@H](CC(=O)O)NC(=O)[C@H](CO)NC(=O)[C@@H](N)Cc1cnc[nH]1)[C@@H](C)O)[C@@H](C)O)C(=O)N[C@H](C(N)=O)C(C)C | x | x | -14 | x | x | -6
Cc1ccc(/C=N/Nc2cccc3cccnc23)c(O)c1 | 190% | 0% | 48 | -14% | 17% | 28*
O=C(Nc1cccc(F)c1)N1CC=C(n2c(=O)[nH]c3ccccc32)CC1 | 32% | 10µM* | -6 | -6% | 4% | -1
Cc1cc2nc(-c3ccc(SCC(=O)Nc4ccc(S(=O)(=O)NC5CC5)cc4)nc3)[nH]c2cc1C | 45% | u | 70* | -5% | -17% | 46*
O=C(CCN1C(=O)/C(=C\c2ccc(F)cc2)SC1=S)Nc1ccc(O)cc1 | 35% | 13% | 26 | -9% | -11% | -3
O=C(NCC(c1cccs1)N1CCOCC1)c1cn(-c2ccccc2)nc1-c1ccc(F)cc1 (configuration not stated) | u | u | x | -3% | 0% | x
O=C(COC(=O)CNC(=O)c1ccc(Br)o1)Nc1ccc2c(c1)OCCO2 | -15% | 13% | -1 | 1% | -4% | -2
O=C(NC1CCCCCCC1)c1ccc(F)cc1 | 43% | -9% | 71* | -1% | -10% | 46*
O=C(Cn1cc(C(=O)c2cccs2)c2ccccc21)NCc1ccc2c(c1)OCO2 | 5% | x | -4 | -2% | -2% | -5

Compound activity from PubChem BioAssay.
